This is a sample that favours compounds with a hit; in the whole collection about 5.8% have one here.
ALOX12 inh = Primary qHTS assay for inhibitors of human arachidonate 12S-lipoxygenase (ALOX12): Round 2 | Polyunsaturated fatty acid lipoxygenase ALOX12 (Homo sapiens), P18054 | purified 12hLO, xylenol orange hydroperoxide absorbance | Potency, µM (highest dose often 108 µM), for inactives: top-dose activity change, negative = inhibition, hits mostly inhibitors | hit rate 1.1% among 580,000 | AID 1671190, 2021; note: % is set by controls: 0 for no effect and ±100 for the full control effect
Target sequence (P18054 whole entry, looked up): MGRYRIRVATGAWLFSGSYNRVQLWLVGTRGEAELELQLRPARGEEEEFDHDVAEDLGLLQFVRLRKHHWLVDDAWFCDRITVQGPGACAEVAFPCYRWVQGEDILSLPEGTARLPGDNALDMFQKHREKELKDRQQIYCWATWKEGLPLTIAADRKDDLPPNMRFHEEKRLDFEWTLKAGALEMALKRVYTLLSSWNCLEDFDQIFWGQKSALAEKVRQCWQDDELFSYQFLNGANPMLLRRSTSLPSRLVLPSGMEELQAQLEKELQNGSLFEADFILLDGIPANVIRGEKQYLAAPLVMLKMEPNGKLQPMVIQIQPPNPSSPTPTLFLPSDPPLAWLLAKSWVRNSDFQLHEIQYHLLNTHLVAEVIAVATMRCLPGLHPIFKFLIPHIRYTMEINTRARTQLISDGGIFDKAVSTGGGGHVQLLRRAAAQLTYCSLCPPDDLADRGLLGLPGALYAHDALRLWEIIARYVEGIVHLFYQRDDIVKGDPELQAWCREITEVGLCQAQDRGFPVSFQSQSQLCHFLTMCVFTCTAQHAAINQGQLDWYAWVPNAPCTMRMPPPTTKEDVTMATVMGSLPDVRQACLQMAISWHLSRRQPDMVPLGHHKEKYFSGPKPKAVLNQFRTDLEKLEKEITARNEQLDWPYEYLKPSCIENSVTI
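Hydroperoxide product was detected by ferrous iron/xylenol orange as the 573 to 405 nm absorbance ratio. Arachidonic acid at 40 uM (final) was turned over for 30 min at room temperature by 150 nM human 12hLO, pH 7.0 Hepes buffer, after 15 min compound preincubation.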
PINK1 modulator = A Quantitative High throughput Screen to Identify Chemical Modulators of PINK1 Expression; PINK1 immunofluorescence, high-content cytometry, 24 h; Potency, µM (top dose mostly 76.6 µM), inactives show top-dose activation (PINK1 increase), hits mostly activators; hit rate 0.2% among 410,000; active = well fitted activation curve with a large enough effect; inconclusive = small, poorly fitted or top-dose-only effect; cell line not stated here; note: % of control where 0% means no effect; nearly all actives have a fitted effect of over 65% in size
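Measures PINK1 amount and localization on or inside mitochondria by immunofluorescence. Stable cells get compounds at 5 concentrations for 24 hours before fixation and staining; CCCP controls included.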
KB-V1 cytotox = qHTS assay for MDR1-selective chemotherapeutics: Primary screen using the drug-selected MDR subline cells KB-V1; Potency, µM (series often up to 46.1 µM), most hits filed as cytotoxic; hit rate 3.4% among 400,000; KB-V1 MDR cells viability, CellTiter-Glo, 72 h; note: % is set by controls: 0 for no effect and ±100 for the full control effect; nearly all actives have a fitted effect of over 60% in size
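KB-V1, DMEM (no phenol red) + 10% FBS; cpd pin-transferred, titration series; 72 h, 37 degrees C; CellTiter-Glo, luminescence. Data normalized, curve-fit.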
MCF10A rereplic = A quantitative high throughput screen for small molecules that induce DNA re-replication in MCF 10a normal breast cells; MCF 10A DNA re-replication, Hoechst nuclear intensity, 48 h; hit rate 2.9% among 350,000; Potency, µM (series often up to 46.1 µM), inactives show at the top dose activity, positive = re-replication, actives largely listed as activators; note: % of control where 0% means no effect; nearly all actives have a fitted effect of over 50% in size
KB-3-1 tox = qHTS assay for MDR1-selective chemotherapeutics: Primary screen using the parental adenocarcinoma cell KB-3-1; KB-3-1 viability, CellTiter-Glo ATP luminescence, 72 h; Potency, µM (series often up to 46.1 µM), actives largely listed as cytotoxic; hit rate 1.4% among 400,000; AID 1347075, 2019; note: % is set by controls: 0 for no effect and ±100 for the full control effect; nearly all actives have a fitted effect of over 60% in size
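Cells are dispensed, compounds pinned in, plates held at 37 °C for 72 h, then CellTiter-Glo is added and luminescence read after 10 minutes. Cell line: parental KB-3-1 in phenol-red-free DMEM, 10% FBS.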
SW480 rerep = A quantitative high throughput screen for small molecules that induce DNA re-replication in SW480 colon adenocarcinoma cells | Potency, µM (series often up to 46.1 µM), without a hit: at the highest dose re-replication activation, most hits filed as activators | SW480 DNA re-replication, Hoechst DNA content imaging, 48 h | hit rate 1.8% among 340,000 | AID 624297, 2012; note: % of control where 0% means no effect; nearly all actives have a fitted effect of over 55% in size
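Treated cells incubate 48 hr (37 C, 5% CO2), are stained 40 min with Hoechst, and nuclear fluorescence is enumerated; a rise in nuclei with high DNA signal marks re-replication.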
* = called active by the depositor; i = inactive; ? = inconclusive; · = no result shown; [ ] = remark or other dose. Unless noted, calls come from the whole dose curve; as a rule, active = well fitted curve in the direction sought with a large enough effect; inconclusive = small, poorly fitted or top-dose-only effect, or another doubt; inactive = no such curve, though single readings can be large; an effect the other way counts as inactive or inconclusive. Potency is the fitted concentration of half-maximal effect.

SMILES	ALOX12 inh	PINK1 modulator	KB-V1 cytotox	MCF10A rereplic	KB-3-1 tox	SW480 rerep
COc1cc(/C=C(\C#N)C(=O)NC2CCCCC2C)ccc1OS(=O)(=O)c1ccc(C)cc1 (stereo unspecified)	-1%	-1%	i	18µM*	?	?
Cc1ccc2c(=O)n3c(nc2c1)C(Cc1ccc(O)cc1)NC(=O)c1cc2ccccc2cc1-3 (stereo unspecified)	-3%	9%	?	·	16µM*	·
Cc1ccc(S(=O)(=O)CCSC(=N)N)cc1	-2%	1%	i	18µM*	i	6.5µM*
CCN(CC)S(=O)(=O)c1cccc(NC(=O)COc2ncnc3sc(C)c(C)c23)c1	-48%	·	·	·	·	·
COc1ccc2ccccc2c1C1NC(=O)c2ccccc2N1 (stereo unspecified)	1%	16%	5.8µM*	5.2µM*	2.3µM*	8.2µM*
CCCCn1c(=O)[nH]c(=O)c2c1nc(CSc1nccn1-c1cc(C)cc(C)c1)n2C	2%	·	·	·	·	·
COc1ccccc1OCCOCCOc1ccc(C)cc1[N+](=O)[O-]	1%	2%	13µM*	19%	i	9%
COc1ccccc1C(CCNCc1ccccc1)c1ccc(OC(C)C)cc1 (stereo unspecified)	?	-3%	i	18µM*	?	?
CCOC(=O)C1CCN(Cc2ccccc2C(F)(F)F)CC1	?	9%[38.3 µM]	i	14%	i	-1%
C#CC[N+](C)(C)CCCCCCCC	-2%	3%	i	11%	5.2µM*	-1%
CCC(=O)OCC(=O)c1cc(C)n(-c2ccc(Br)cc2)c1C	-18%	1%	15µM*	-6%	?	0%
CCOc1ccc(CCNC(=O)CN(C)S(=O)(=O)c2cccs2)cc1OCC	8%	-2%	4.6µM*	6%	i	1%
CC1CCN(Cc2c(C(=O)N/N=C/c3ccccc3O)nnn2-c2nonc2N)CC1	13%	0%	?	-8%	5.2µM*	6%
CCCCn1c(=O)[nH]c(=O)c2c1nc(CCC(=O)N1CCCCC1C)n2CC(C)C (stereo unspecified)	0%	·	·	·	·	·
CCCNC(=O)CN1CCN(S(=O)(=O)c2ccc(Br)s2)CC1	21%	-1%	?	14%	i	-6%
CC(C(=O)NNS(=O)(=O)c1cccc(C(F)(F)F)c1)n1nnc(N2CCOCC2)n1 (stereo unspecified)	3.5µM*	0%	i	0%	i	-1%
Cc1ccc(C(=O)Nc2nc3c(s2)CCCC3)o1	-8%	0%	12µM*	3%	?	-5%
CC(=O)c1c(C)[nH]c(C(=O)OCC(=O)NCc2cccs2)c1C	17%	2%	13µM*	7%	?	-6%
CCOC(=O)N1CCN(S(=O)(=O)c2ccc(C(=O)NNc3nc4cc(C)cc(C)c4s3)cc2)CC1	·	5%	i	?	4.1µM*	?
Cc1nc2ccc(NC(=O)Cc3ccc4c(c3)OCCO4)cc2s1	-12%	1%	15µM*	9%	i	-53%
CN1C(=O)/C(=C\c2ccco2)N=C1c1ccc(Cl)cc1Cl	-19%	5%	i	10%	i	-2%
CC(Cc1cccs1)NC(=S)Nc1ccc(Cl)c(Cl)c1 (stereo unspecified)	32µM*	?	i	?	i	17%
c1ccc2oc(NC3=NCN(C4CCCCC4)CN3)nc2c1	11%	13%	i	2%	i	-3%
CCCCn1c(=O)[nH]c(=O)c2c1nc(CNc1cccc(F)c1)n2CCC(C)C	-29%	·	·	·	·	·
COc1ccc(OC)c(NC(=O)c2cccc(Cn3cc(Br)c([N+](=O)[O-])n3)c2)c1	-14%	3%	4.6µM*	6%	?	-55%
SMILES	ALOX12 inh	PINK1 modulator	KB-V1 cytotox	MCF10A rereplic	KB-3-1 tox	SW480 rerep
O=C(Nc1nc(-c2ccccc2)c(C(=O)c2ccccc2)s1)c1ccc(S(=O)(=O)N2CCCC2)cc1	-4%	2%	3.7µM*	?	16µM*	-106%
c1ccc(-c2ccc3c(c2)c2c4n3CCN=C4CCC2)cc1	?	-3%[38.3 µM]	10µM*	8.2µM*	?	?
COc1ccc(NC(=O)c2ccc(NCCCN3CCOCC3)c([N+](=O)[O-])c2)cc1	?	9%	9.2µM*	14%	?	-5%
CCCCN1C(SCC(=O)Nc2cccc(C(C)=O)c2)=NS(=O)(=O)c2ccccc21	0%	·	·	·	·	·
CN(C)c1cccc(C(=O)N2CCN(C(=O)c3nnn4c3COC(c3ccc(Cl)cc3)C4)CC2)c1 (stereo unspecified)	42%	·	·	·	·	·
Cn1c(C(=O)OCC(=O)NCc2ccco2)cc2sccc21	?	0%[38.3 µM]	i	23%	i	?
CC(C)(C)NC(=S)Nc1ccc(Nc2ccccc2)cc1	-38%	9%[38.3 µM]	16µM*	-4%	?	14%
Oc1ccc(-c2nc3c4c(ncn3n2)-c2ccccc2CC42CCCC2)cc1	-19%	0%	?	4.6µM*	i	1%
Clc1ccccc1-c1nccc(NCc2ccccc2)n1	?	1%	·	·	·	·
COc1ccc2sc(-c3ccc(N(C)C)cc3)c(C#CCCO)c2c1	-5%	7%	?	?	?	4.1µM*
Nc1c(C(=O)OCC(=O)Nc2ccc(Cl)cc2[N+](=O)[O-])[nH]c(=O)[nH]c1=O	4%	0%	i	23µM*	i	-2%
Cc1cccc(Nc2nc(NC(C)C)nc(Oc3ccc(=O)n(C)n3)n2)c1	-7%	10%[38.3 µM]	8.2µM*	-3%	i	-19%
COc1ccc(NC(=O)Cc2cccs2)cc1S(=O)(=O)N1CCCCC1	-16%	0%	i	-1%	i	0%
O=S(=O)(c1c(F)cccc1F)N1CCN(Cc2c(O)ccc3ccccc23)CC1	13µM*	0%	?	19%	i	-11%
CSc1ccccc1OCc1cc(C(=O)N(C)Cc2ccc(C)o2)no1	?	2%	i	10%	i	?
O=C(COc1cccc(F)c1)Nc1ccc(-n2cnnn2)cc1	11%	·	·	·	·	·

From PubChem
